# Potency and affinity values are given separately. Calls of active or inactive are those of the source. Where a call stands in place of a potency, no number is given. How the calls were made is not given here.
# Molecular target: KSHV LANA C-terminal domain (residues 932-1162) binding to LBS DNA (UniProt O40947)
# Assay: KSHV LANA DNA-binding disruption – biochemical, fluorescence polarization, cherry-picked samples, dose response (AID 504725)
# Details: MBP-C-LANA / FAM-LBS DNA fluorescence polarization, percent change from plate compound-well median; series mostly up to 35 µM
row,SMILES,outcome
1,CCOC(=O)C(C)(C)N(Cc1ccccc1C)S(=O)(=O)c1ccc(Cl)c([N+](=O)[O-])c1,inactive
2,O=C(/C=C/c1ccco1)Nc1ccccc1C(=O)Nc1cccc(C(=O)O)c1,inactive
3,CC(=O)O[C@@H]1[C@@H](OC(C)=O)[C@H](n2ccc3cc([N+](=O)[O-])ccc32)OC[C@@H]1OC(C)=O,inactive
4,O=C(c1coc(=O)c(Br)c1)N1CCCc2ccccc21,inactive
5,COc1cc(CN2CC(=O)N(c3cc(Cl)ccc3C)C2=S)cc(OC)c1OC,inactive
6,CSc1nc(SC(C)C(=O)O)c2c3c(sc2n1)COC(C)(C)C3 (stereo not drawn),inactive
7,Cc1ccc(-c2nnc(-c3ccc(NC(=O)c4ccco4)cc3)o2)cc1,inactive
8,CN(Cc1cnc2nc(N)nc(N)c2n1)c1ccc(C(=O)NC(CCC(=O)O)C(=O)O)cc1 (stereo not drawn),inactive
9,Cn1cc(C(=O)c2ccc(Cl)cc2Cl)cc1C(=O)N/N=C(\N)COc1ccccc1,inactive
10,O=C(C1CCCO1)N1CCN(c2ncccn2)CC1 (stereo not drawn),inactive
11,Nc1ccc(-c2nc3ccc(C(=O)O)cc3s2)cc1,inactive
12,CCOC(=O)C1C2C=CC3(CN(c4cccc(Cl)c4)C(=O)C13)O2 (stereo not drawn),inactive
13,CCN(c1ccc(C)cc1C)S(=O)(=O)c1nnc(NC(=O)c2ccco2)s1,inactive
14,COC(=O)C1CCN(C(=O)COC(=O)Cc2c[nH]c3ccccc23)CC1,inactive
15,COc1cc(NC(=O)c2ccc(CNc3c(N4CCCC4)c(=O)c3=O)cc2)cc(OC)c1OC,inactive
16,CCOc1ccc(C(C)NC(=O)c2ccccc2OCc2c(C)noc2C)cc1OCC (stereo not drawn),inactive
17,O=[N+]([O-])c1cccc(CSc2nc3ccccc3[nH]2)c1,inactive
18,Cc1nn(Cc2c(F)c(F)c(F)c(F)c2F)c(C)c1NC(=O)c1ccnn1C,inactive
19,COc1ccc(CC(=O)O/N=C(\N)c2ccc(OC)cc2)cc1,inactive

row,SMILES,outcome
1,CCCc1nc(SC)[nH]c(=O)c1C,inactive
2,NNc1nc(-c2ccccc2)cs1,inactive
3,O=C(NC1CCCCC1)c1cc([N+](=O)[O-])ccc1N1CCOCC1,inactive
4,CCN(CC(=O)Nc1c(F)cccc1F)C(=O)CCCc1cccs1,inactive
5,CN(C)/C=N/c1nc2nccc(-c3ccc(Cl)cc3)n2n1,inactive
6,COC(=O)\C(C(C)=O)=C(/C=C/C=C/C=C/N(C)C)N(C)C,inactive
7,O=c1oc2ccccc2nc1/C=C(\O)c1ccc(Br)cc1,inactive
8,COc1ccc(OC2CCN(S(=O)(=O)c3ccc(OC)cc3)CC2)cc1,inactive
9,Brc1c(CSc2nncc3ccccc23)nc2ccccn12,inactive
10,O=c1cc(-c2ccc(O)c(O)c2)oc2cc(O[C@@H]3O[C@H](CO)[C@@H](O)[C@H](O)[C@H]3O)cc(O)c12,inactive
11,COC(=O)c1ccccc1OCC(=O)N1CCN(c2ccc(Cl)cc2)CC1,inactive
12,CCOC(=O)c1ccc[n+](CC(=O)c2ccc(OC)cc2)c1,inactive
13,COc1ccc(S(=O)(=O)N2CCC(C(=O)N3CCCCC3)CC2)cc1,inactive
14,NNc1nc2sc3c(c2c(=O)n1C1CCCCC1)CCN(Cc1ccccc1)C3,inactive
15,Cc1ccsc1/C=N/NC(=O)Cc1ccc(Cl)cc1,inactive
16,NNC(=O)CC1=NNC(=O)C1,inactive
17,NC(=O)C1(N2CCCCC2)CCN(Cc2ccc(Br)cc2)CC1,inactive
18,O=C(O)c1ccccc1NS(=O)(=O)c1ccc(N/N=C/c2ccc(O)c(O)c2)c([N+](=O)[O-])c1,inactive
19,CCOC(=O)CCCn1c(C)nc(=O)c(-c2ccccc2)c1C,inactive
